The nature of assay [1]: Cellular Toxicity (caspase-3) HepG2 (AID 654).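 Also: cells exposed to compound for 16 hours before reading.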 A digest of the protocol: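 HepG2 cells (1500/well) in complete medium were treated with compounds for 16 hr at 37 °C. Caspase-3/7 activity was then read as luminescence from peptide-aminoluciferin cleavage. AC50 came from Hill fits, normalized to DMSO and 100 uM tamoxifen.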
A short description of assay [2]: Cellular Toxicity (caspase-3) Jurkat (AID 655).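 Also: cells exposed to compound for 16 h at 37 °C before reading.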 A digest of the protocol: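 5000 Jurkat cells/well; compound 16 hr, 37 °C; Caspase-Glo 3/7 added, 20 min RT; luminescence read. Norm: DMSO = 0%, tamoxifen 100 uM = 100%. AC50, Hill model.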
Assay [3] is described as follows: Cellular Toxicity (caspase-3) HUV-EC-C (AID 656). In outline: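 qHTS; HUV-EC-C, 1000 cells/well; 5 hr settle, 16 hr cmpd, 37°C; Caspase-Glo 3/7, 20 min RT; luminescence. Norm: DMSO = 0%, tamoxifen 100 uM = 100%. Hill-fit AC50.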
A short description of assay [4]: Cellular Toxicity (caspase-3) SHSY5Y (AID 657). In outline: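 qHTS, SH-SY5Y, 1500 cells/well, 5 h pre-incubation 37 °C; compound 16 h 37 °C; Caspase-Glo 3/7 1 h RT; luminescence. Norm.: DMSO = 0, 10 uM staurosporine = 100%. Hill fit → AC50.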
Assay [5] in a line: Cellular Toxicity (caspase-3) MRC-5 (AID 659). Particulars: Potency: caspase-3 activation. A digest of the protocol:
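MRC-5 human normal lung fibroblasts, 1500 cells/well, treated 16 h at 37 °C in complete medium. Caspase 3/7 measured by Caspase-Glo luminescence after 1 h at room temperature. Normalized to DMSO and 10 uM staurosporine; AC50 from Hill fit.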

The nature of assay [6]: Cellular Toxicity (caspase-3) Mesangial (AID 660). A digest of the protocol: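 Human renal glomerular mesangial cells (1000/well) were treated with compounds for 16 h at 37 °C in complete medium, then caspase 3/7 activity was read by Caspase-Glo luminescence. Data were normalized to DMSO and 100 uM tamoxifen; AC50 from Hill fits.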
A short description of assay [7]: Cellular Toxicity (caspase-3) SK-N-SH (AID 661). Particulars: SK-N-SH caspase-3 activation, qHTS; caspase-3 activation: at 91.7 µM (top of the series), DMSO as zero, staurosporine as full. In outline:
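SK-N-SH human neuroblastoma cells (1500/well) were treated with compounds for 16 hr at 37 °C in complete medium; caspase 3/7 activity was read by Caspase-Glo luminescence. AC50 came from Hill fits of data normalized to DMSO and 10 uM staurosporine.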
Background: Quantitative high-throughput screening tests each substance at several concentrations.

Assay [8] is described as follows: Cellular Toxicity (caspase-3) H-4-II-E (AID 663).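 Also: cells exposed to compound for 16 hr before readout.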 A digest of the protocol:
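Rat hepatoma H-4-II-E cells (1500/well) plated 5 hr, then exposed to compound titrations for 16 hr at 37 °C. Caspase-Glo 3/7 luminescence read after 20 min at RT; data normalized to DMSO and 100 uM tamoxifen, AC50 from Hill fits.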

Assay [9] can be described thus: Cellular Toxicity (caspase-3) Hek293 (AID 664).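 Also: cells exposed to compound for 16 h at 37 °C before readout.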 In outline: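 HEK293 cells were exposed to compounds in complete medium for 16 hr at 37 °C, then caspase-3/7 activity was read by Caspase-Glo 3/7 luminescence after 20 min at room temperature. Data normalized to DMSO and 100 uM tamoxifen; AC50 from Hill fits.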
The nature of assay [10]: Cellular Toxicity (caspase-3) N2a (AID 665).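 Also: compound exposure lasted 16 h at 37 °C before readout.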 In outline: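 Mouse N2a neuroblastoma cells (1500/well) were treated with compounds for 16 h at 37 °C, then caspase-3/7 activity was read by Caspase-Glo luminescence after 1 h at room temperature. Data were normalized to DMSO and 10 uM staurosporine; AC50 from Hill fits.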
Assay [11] is described as follows: Cellular Toxicity (caspase-3) NIH 3T3 (AID 666).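 Also: caspase signal read after 16 h compound exposure.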 In outline:
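Mouse NIH 3T3 fibroblasts (1000 cells/well) were treated with compound for 16 hr at 37°C in complete medium; caspase-3/7 activity was read by Caspase-Glo luminescence. Normalized to DMSO and 100 uM tamoxifen; AC50 from Hill fits.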

For assay [12], the target named is Cytochrome P450 3A4 (Homo sapiens) (UniProt P08684). Kind of assay: qHTS Assay for Activators of Cytochrome P450 3A4 (AID 885). Also: nearly all actives have a fitted effect of over 65% in size. In outline:
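Steps: enzyme/substrate mix dispensed; compound added, 10 min RT; NADPH regeneration solution added, 60 min RT; luciferin detection buffer stops reaction; 20 min later luminescence measured.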

For assay [13] the target is unchanged. Briefly: qHTS Assay for Inhibitors and Substrates of Cytochrome P450 3A4 (AID 884). Also: nearly all actives have a fitted effect of over 50% in size. Also: potency is read from the fitted curve at half-maximal effect. In outline:
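20 nM human CYP3A4 with 25 uM Luciferin-PPXE (at KM) in 200 mM KPO4, preincubated 10 min with compound; NADPH regeneration started a 60 min RT reaction. Luciferin detected by luminescence, normalized to 57 uM ketoconazole as full inhibition.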

The nature of assay [14]: Confirmation and Secondary Assay for Modulators of Hemoglobin Beta Chain Splicing at IVS2 654 locus (AID 910).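 Also: HeLa cells stably carrying EGFP split by mutant beta-globin IVS2-654 intron.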 In outline:
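HeLa cells stably expressing EGFP interrupted by β-globin IVS2-654 intron, seeded overnight in Opti-MEM/2% FCS, then treated 2 days at 37 °C. Restored splicing read as total peak GFP intensity per well by laser scanning cytometry (488 nm excitation, 500–520 nm emission); 500 nM antisense PNA as control.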

Assay [15] has as its target Guanine nucleotide-binding protein G(i) subunit alpha-1 (Homo sapiens) (UniProt P63096). Kind of assay: qHTS Assay for Inhibitors of RGS12 GoLoco Motif Activity (Green Fluorophore) (AID 879).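 Also: negative values mean loss of peptide binding seen as reduced polarization.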 A digest of the protocol:
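Fluorescence polarization assay: 50 nM Gαi1 with 10 nM FITC-labeled RGS12 GoLoco peptide in 10 mM Tris pH 7.5, 150 mM NaCl, 0.1 mM GDP, 0.05% NP40, 10 min at room temperature with compound.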

In assay [16] the target is Cytochrome P450 2D6 (Homo sapiens) (UniProt P10635). Briefly: qHTS Assay for Inhibitors and Substrates of Cytochrome P450 2D6 (AID 891).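 Also: luciferin methyl ether substrate demethylated by CYP2D6 with NADPH regeneration; nearly all actives have a fitted effect of over 60% in size.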 A digest of the protocol: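 Human CYP2D6 (5 nM) with 30 uM Luciferin-ME EGE (at Km) in 100 mM KPO4, compound preincubated 10 min, then NADPH regeneration system for 60 min at room temperature. Luciferin read by luminescence; normalized to 1.43 uM quinidine.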

A number with no mark means an inactive call. Results filed as inconclusive are left out. Activity calls are given as the source filed them. Calls follow the shape of the dose curve; as a rule, active = well fitted curve in the direction sought with a large enough effect; inconclusive = small, poorly fitted or top-dose-only effect, or another doubt; inactive = no such curve, though single readings can be large; an effect the other way counts as inactive or inconclusive.

Cytochrome P450 3A4 (Homo sapiens), sequence (P08684 whole entry, looked up): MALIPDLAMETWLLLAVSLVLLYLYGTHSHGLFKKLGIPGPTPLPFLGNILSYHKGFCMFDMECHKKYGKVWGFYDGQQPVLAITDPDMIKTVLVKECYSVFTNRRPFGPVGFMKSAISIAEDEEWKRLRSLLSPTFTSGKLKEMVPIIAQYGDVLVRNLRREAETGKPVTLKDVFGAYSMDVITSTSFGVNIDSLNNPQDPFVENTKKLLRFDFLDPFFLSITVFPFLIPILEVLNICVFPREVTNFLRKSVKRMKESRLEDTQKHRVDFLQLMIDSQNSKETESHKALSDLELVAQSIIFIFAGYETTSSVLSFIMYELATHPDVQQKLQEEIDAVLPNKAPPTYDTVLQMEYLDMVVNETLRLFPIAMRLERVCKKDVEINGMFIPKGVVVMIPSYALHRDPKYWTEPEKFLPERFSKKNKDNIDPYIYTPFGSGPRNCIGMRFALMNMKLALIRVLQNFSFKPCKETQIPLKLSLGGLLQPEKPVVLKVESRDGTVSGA
Guanine nucleotide-binding protein G(i) subunit alpha-1 (Homo sapiens), sequence (P63096 whole entry, looked up): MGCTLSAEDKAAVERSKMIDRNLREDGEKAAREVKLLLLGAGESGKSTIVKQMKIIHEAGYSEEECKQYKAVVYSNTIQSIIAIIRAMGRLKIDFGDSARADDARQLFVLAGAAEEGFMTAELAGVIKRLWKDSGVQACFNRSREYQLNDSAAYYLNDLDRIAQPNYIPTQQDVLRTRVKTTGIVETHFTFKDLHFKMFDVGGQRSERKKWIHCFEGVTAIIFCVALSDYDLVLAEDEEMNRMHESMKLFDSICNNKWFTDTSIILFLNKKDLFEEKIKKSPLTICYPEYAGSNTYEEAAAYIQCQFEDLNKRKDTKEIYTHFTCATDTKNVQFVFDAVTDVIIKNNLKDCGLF
Cytochrome P450 2D6 (Homo sapiens), sequence (P10635 whole entry, looked up): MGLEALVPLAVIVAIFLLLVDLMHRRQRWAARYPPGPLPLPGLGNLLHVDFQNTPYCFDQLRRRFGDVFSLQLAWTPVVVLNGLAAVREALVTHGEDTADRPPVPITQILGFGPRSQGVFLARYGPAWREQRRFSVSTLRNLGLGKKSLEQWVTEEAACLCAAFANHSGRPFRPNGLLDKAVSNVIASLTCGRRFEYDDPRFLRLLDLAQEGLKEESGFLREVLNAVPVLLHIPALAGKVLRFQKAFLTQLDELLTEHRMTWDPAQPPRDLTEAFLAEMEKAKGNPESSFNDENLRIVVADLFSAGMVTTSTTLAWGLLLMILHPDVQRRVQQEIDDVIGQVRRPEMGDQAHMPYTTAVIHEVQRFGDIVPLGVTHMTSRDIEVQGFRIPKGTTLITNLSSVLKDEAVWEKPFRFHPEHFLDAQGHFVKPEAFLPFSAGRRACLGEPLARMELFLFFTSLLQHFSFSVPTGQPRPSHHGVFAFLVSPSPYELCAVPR

Take `C[C@]12CCC(=O)C[C@@H]1CC[C@@H]1[C@@H]2CC[C@]2(C)[C@@H](O)CC[C@@H]12`: the result in assay [1], in assay [3], in [4], in assay [6], in assay [8] and in [9] was inactive. In addition, the result in [10] and in assay [12] was inactive. Besides, the Potency entry in assay [2], in [5], in assay [7] and in [11] was “inactive” in each case.

In the case of `CC(C)CCON=O`, the outcome in assay [1], in [3], in assay [4], in assay [6], in [8] and in assay [9] was inactive. Besides, the compound was classed as inactive in [10]. The Potency entry in assay [2], in [5], in assay [7], in assay [11] and in assay [13] was “inactive” throughout.

`ClC=C(Cl)Cl`: the compound was called inactive in assay [1], in [3], in assay [4], in assay [6], in assay [8] and in [9]. Moreover, the outcome in [10] was inactive. Moreover, the Potency entry in assay [2], in [5], in assay [7], in assay [11] and in assay [13] was “inactive” throughout.

As to `COc1ccc2c(c1OC)C(=O)OC2C1c2cc3c(cc2CCN1C)OCO3` (stereo unspecified), the compound was classed as inactive in assay [1], in assay [3], in [4], in [6], in assay [8] and in assay [9]. In addition, the compound was called inactive in [10], in [12] and in assay [14]. The Potency entry in assay [2], in assay [5], in assay [7] and in assay [11] was “inactive” in each case.

For the compound `C[CH2][Hg][S]c1ccccc1C(=O)O`, the call in assay [14] was inactive.

On to `O=C/C=C/c1ccccc1`, for which the compound was classed as inactive in assay [1], in assay [3], in assay [4], in assay [6], in assay [8] and in [9]. Also, in assay [10], the call was inactive. For the same compound, the Potency entry in [2], in assay [5], in assay [7], in [11] and in assay [13] was “inactive” throughout.

`CCOC(=O)c1ccccc1C(=O)OCC`: the compound was classed as inactive in assay [1], in assay [3], in assay [4], in assay [6], in [8] and in assay [9]. The call in [10] was inactive. Besides, the Potency result in [2], in [5], in assay [7], in assay [11] and in assay [13] was “inactive” throughout.

As to `CNC(=O)OCC[N+](C)(C)C`, the Potency result in assay [15] and in [16] was “inactive” in each case.

Take `CCCC(C)C1(CC)C(=O)NC(=O)NC1=O` (stereo unspecified): the compound was classed as inactive in [14].

Take `C=CCN1CC[C@]23c4c5ccc(O)c4O[C@H]2/C(=N/NC(=O)c2ccccc2)CC[C@@]3(O)[C@H]1C5`: in [12], the compound was called inactive.

In the case of `CN1C2CCC1CC(OC(c1ccccc1)c1ccccc1N)C2` (stereo unspecified), the Potency result in [13] is “inactive”. The call in assay [14] was inactive.

As to `COc1ccc2c(c1)/C(=C/c1cnc[nH]1)C(=O)N2`, the Potency result in [15] is “inactive”. The Potency in assay [13] is 794 nM (active). Also, the outcome in [12] was inactive.

For `C[C@@H](CO)NC(=O)[C@@H]1C=C2c3cccc4[nH]cc(c34)C[C@H]2N(C)C1`, the compound was called inactive in [12].

Take `[O]=[Cd]`: the compound was classed as inactive in assay [1], in assay [3], in assay [4], in [6], in assay [8] and in assay [9]. Further, the outcome in assay [10] was inactive. The Potency entry in [2], in [5], in assay [7], in assay [11] and in assay [13] was “inactive” throughout.

For the origin of these results see PubChem BioAssay (NCATS).
